FEN1 inhibitor = blocks human flap endonuclease 1. Recombinant FEN1 flap cleavage, fluorescence, 15 min. Potency, µM (titrated, usually from 114 µM), inactives show at the top dose activity change, negative = inhibition, usual class: inhibitors. actives 0.35% (n = 390,000); also: nearly all actives have a fitted effect of over 65% in size
Target sequence (P39748 whole entry, looked up): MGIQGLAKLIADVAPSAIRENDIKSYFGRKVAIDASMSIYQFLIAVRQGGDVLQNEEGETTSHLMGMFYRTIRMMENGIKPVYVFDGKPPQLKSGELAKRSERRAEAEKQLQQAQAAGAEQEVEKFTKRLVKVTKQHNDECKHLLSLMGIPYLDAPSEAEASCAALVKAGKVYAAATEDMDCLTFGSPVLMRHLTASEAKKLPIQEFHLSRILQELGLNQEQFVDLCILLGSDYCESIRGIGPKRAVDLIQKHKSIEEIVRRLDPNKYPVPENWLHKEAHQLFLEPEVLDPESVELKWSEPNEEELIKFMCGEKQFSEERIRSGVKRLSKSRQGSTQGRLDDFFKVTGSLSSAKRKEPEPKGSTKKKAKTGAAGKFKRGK
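Quantitative HTS format: each compound was titrated, incubated with 10 nM nuclease for 15 min at room temperature, then challenged with flap substrate at 50 nM final. Signal change over 15 min gave concentration–effect curves.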
BLM helicase inh = blocks DNA unwinding by human BLM helicase. Potency, µM (series often up to 56.1 µM), without a hit: at the highest dose activity change, negative = inhibition, actives largely listed as inhibitors. actives 0.2% (n = 350,000). recombinant BLM DNA unwinding, fluorescence dequenching;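 also: plate controls were vehicle for no effect and no enzyme for full effect; nearly all actives have a fitted effect of over 35% in size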
TDP1 inh = TDP1 (human) enzyme inhibition. recombinant TDP1, AlphaScreen DNA substrate cleavage. Q9NUW8. Potency, µM (top dose mostly 130 µM), for inactives: at the top dose activity change, negative = inhibition, usual class: inhibitors. actives 0.28% (n = 350,000); also: nearly all actives have a fitted effect of over 40% in size
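Signal: AlphaScreen proximity between streptavidin donor and anti-FITC acceptor beads on intact substrate. Reaction: Tdp1 1 nM, substrate 15 nM final, 5 min RT after 15 min compound preincubation.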
APE1 inh = APE1 (human) endonuclease inhibition | actives 0.35% (n = 350,000) | Potency, µM (highest dose often 65.8 µM), inactives show top-dose activity change, negative = inhibition, most hits filed as inhibitors | AID 2517 | recombinant APE1, TAMRA/BHQ-2 abasic DNA cleavage fluorescence;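 also: plate controls were vehicle for no effect and reference inhibitor for full effect; nearly all actives have a fitted effect of over 55% in size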
Target sequence (P27695 whole entry, looked up): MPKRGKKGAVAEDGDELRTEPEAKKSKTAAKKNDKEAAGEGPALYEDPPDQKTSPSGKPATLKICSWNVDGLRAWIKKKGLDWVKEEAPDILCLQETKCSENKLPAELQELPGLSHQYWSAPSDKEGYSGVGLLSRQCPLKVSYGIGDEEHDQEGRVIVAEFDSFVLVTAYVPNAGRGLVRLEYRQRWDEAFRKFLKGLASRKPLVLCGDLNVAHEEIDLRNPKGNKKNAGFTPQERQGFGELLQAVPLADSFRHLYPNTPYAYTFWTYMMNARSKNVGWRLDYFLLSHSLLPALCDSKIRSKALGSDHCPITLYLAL
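Readout is kinetic fluorescence (ex 525, em 598 nm) from cleavage of 50 nM TAMRA/BHQ-2 THF abasic duplex by 0.75 nM APE1, compound added 15 min beforehand at RT.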
RECQ1 inh = RECQ1 (human) helicase inhibition | actives 0.54% (n = 240,000) | AID 2549 | Potency, µM (top dose mostly 57.3 µM), inactives show at the top dose activity, negative = inhibition, most hits filed as inhibitors | RECQ1 DNA unwinding, red fluorescence kinetic read;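 also: plate controls were vehicle for no effect and no enzyme for full effect; nearly all actives have a fitted effect of over 30% in size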
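50 nM RECQ1T1 preincubated 15 min with compound in Tris pH 8.0 buffer with MgCl2, DTT, Tween-20 and 2.5 ug/ml poly(dI-dC); started with 200 nM TAMRA/BHQ-2 forked duplex and 2 mM ATP. Unwinding read as fluorescence (525/598 nm), two reads 2 h apart.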
Active calls of the source: *; i = inactive; ? = inconclusive; / = not tested or not shown; [ ] = another dose, or the depositor's remark. Only some compounds are listed: those with a hit (about 0.92% of all), similar ones and a draw of the others. Calls follow the shape of the dose curve; as a rule, active = well fitted curve in the direction sought with a large enough effect; inconclusive = small, poorly fitted or top-dose-only effect, or another doubt; inactive = no such curve, though single readings can be large; an effect the other way counts as inactive or inconclusive. Unless noted, % is scaled to controls: 0 for no effect and ±100 for the full control effect; potency is read from the fitted curve at half-maximal effect.

SMILES	FEN1 inhibitor	BLM helicase inh	TDP1 inh	APE1 inh	RECQ1 inh
Cc1ccc(N2C(=O)/C(=C\c3ccco3)SC2=S)cc1	-1%	-25%	-4%	-4%	-6%
CCn1cc(C(=O)O)c(=O)c2cc(F)c(N3CCN(C(=S)Nc4ccc(OC)cc4)CC3)cc21	-22%	-5%	/	-1%	4%
O=C(c1cccs1)c1cn(CCOc2ccccc2Cl)c2ccccc12	13%	-7%	5%	/	/
CCN1C(=O)C2(c3ccccc31)c1c(oc3ccccc3c1=O)C(=O)N2CCOC (configuration not stated)	-3%	0%	9%	/	/
N#C/C(=C\c1ccc(O)c(O)c1)C(=O)NCCCc1ccccc1	0%	?	11%	5%	16µM*
N=c1nc(-c2ccccc2)n(-c2ccccc2)s1	89µM*	/	/	/	/
Cc1cccc(C)c1OCCCCc1c(C)n[nH]c1C	-1%	0%	4%	5%	2%
Oc1ccc(/C=N/Nc2ccnc3cc(Cl)ccc23)cc1O	?	28µM*	9%	?	-21%
Cc1cc2c(N)cccc2nn1	?	5.6µM*	-12%	-1%	-3%
CCCCCCCCCc1ccc(OCCOCCO)cc1	/	/	/	-1%	/
CCN(CC)C(=O)COc1ccc2c(-c3ccc(OC)cc3)cc(=O)oc2c1	-14%	2%	79µM*	-13%	/
CC(C)N(C(=O)CSc1nnc(Cn2nnc3ccccc32)n1C)C(C)C	-5%	1%	8%	5%	i
COc1ccc(OC)c(C2/C(=C(/O)c3ccccc3)C(=O)C(=O)N2Cc2ccco2)c1 (configuration not stated)	45µM*	4%	0%	4%	-2%
COC(=O)CCC(=O)OC1(C)C(=O)C=C2C=C3CCCN3C=C2C1=O (configuration not stated)	?	-7%[12.4 µM]	?	?	i[11.5 µM]
O=C(CSc1nc2ccccc2n1Cc1ccc(F)cc1)N1CCN(c2ccc(F)cc2)CC1	-1%	0%	1%	/	/
COc1ccc(/C=C2\SC(=O)NC2=S)cc1OC	-21%	-18%	8%	?	32µM*
O=S(=O)(c1ccc2c(c1)OCCO2)N1CCN(c2nc(-c3ccccc3)nc3ccccc23)CC1	1%	/	1%	/	/
COc1ccc(-c2nc3ccc(NC(C)=O)cc3c(=O)n2Cc2cccc(Cl)c2)cc1COc1ccc(NC(C)=O)cc1	79µM*	/	-9%	/	/
Cc1cc(N/N=C/c2ccc(O)cc2)nc(NS(=O)(=O)c2ccccc2)n1	-7%	2%	16µM*	10µM*	-1%
COC/C=C/c1cc(F)c(S(=O)(=O)N2CCN(S(=O)(=O)c3ccc4c(c3)OCCO4)CC2)cc1F	/	/	0%	/	/
COc1ccc(NC(=O)Cn2c(=O)n(CCCCCC(=O)NCc3ccc4c(c3)OCO4)c(=O)c3sccc32)cc1Cl	89µM*	-10%	5%	/	/
CC(=O)NC1C(=O)N=C(SCC(=O)NCc2ccccc2)NC1=O (configuration not stated)	-2%	6%	25µM*	9%	0%
CCOC(=O)C1=C(O)c2ccccc2C(=O)/C1=C\c1ccc(C)cc1	50µM*	-16%	5%	-4%	i
CC1CCC/C(=C(\C#N)c2nc(-c3cc4ccccc4oc3=O)cs2)C1 (configuration not stated)	3%	0%	5%	8%	2%
COc1ccc(-c2ccc3c(c2)S(=O)(=O)c2cccc(C(=O)NCCOc4ccccc4Cl)c2C3=O)cc1OC	12%	/	28µM*	-22%	/
SMILES	FEN1 inhibitor	BLM helicase inh	TDP1 inh	APE1 inh	RECQ1 inh
Cc1c(C(=O)Nc2ccc(F)cc2)cn2c(nc3ccccc32)c1C#N	9%	-7%	/	28%	-8%
CC1CCCN(S(=O)(=O)c2ccc3c(c2)CCN3C(=O)CCC(=O)O)C1 (configuration not stated)	18%	0%	9%	/	/
CCOC(=O)C1CCCN(C(=O)c2cc(-c3ccco3)nc3ccccc23)C1 (configuration not stated)	56µM*	/	/	8.4µM*	/
C#CCOCCOCCOCCNc1nc(N2CCN(C(=O)CCCCCCCCCCNC(=O)[C@H]([C@@H](C)CC)n3cc(CCCCCN)nn3)CC2)nc(N2CCN(C(=O)CCCCCCCCCCNC(=O)[C@H]([C@@H](C)CC)n3cc(CCCCN=C(N)N)nn3)CC2)n1	/	/	15%	?	/
O=C(O)c1ccc(Cl)c(S(=O)(=O)N2CCCC2)c1	-5%	3%	50µM*	28µM*	-4%
O=C1c2c(O)cccc2C(C2OC(CO)[C@@H](O)[C@H](O)[C@H]2O)c2cc(CO)cc(O)c21 (some centres not stated)	9%	/	2%	20%	/
Cc1cnc2c(C)ccc(C)c2c1/C=C/c1ccc(N(C)C)cc1	0%	/	/	/	/
Cc1c(C(=O)O)sc2nc(/C=C/c3ccccc3OC(F)F)[nH]c(=O)c12	?	-10%	71µM*	?	/
O=c1c2ccccc2[nH]c2ccc(O)cc12	?	-14%	40µM*	?	/
CC1(C)C(/C=C/C=C/C=C/C=C2\N(CCCCS(=O)(=O)O)c3ccc4ccccc4c3C2(C)C)=[N+](CCCCS(=O)(=O)[O-])c2ccc3ccccc3c21	20µM*	?	/	/	/
COc1ccc2c(c1)c(=O)oc1cc(OCC(=O)N3CCCC(C)C3)ccc12 (configuration not stated)	2%	-7%	/	?	i
COc1cc([C@@H]2c3cc4c(cc3C(O[C@@H]3O[C@@H]5COC(c6cccs6)O[C@H]5[C@H](O)[C@H]3O)C3COC(=O)[C@@H]32)OCO4)cc(OC)c1O (some centres not stated)	/	/	/	-1%	/
COc1ccc(NC(=O)C(OC(=O)CNC(=O)c2ccccc2)c2ccccc2)c(C)c1 (configuration not stated)	/	/	0%	/	/
O=C1/C(=C\c2ccco2)SC(=S)N1c1ccccc1	-4%	-1%	0%	22µM*	8%
Nc1cc2nsnc2cc1Br	?	4µM*	-6%	?	?
COc1ccc(Cl)cc1NC(=O)c1c(NCc2cccnc2)sc2c1CCC(C)C2 (configuration not stated)	-8%	-11%	9%	/	/
CCOc1cc(NC(=O)C2CC2)c(OCC)cc1NC(=O)c1cccc(F)c1	1%	-5%	-4%[0.0935 µM]	40%	/
O=C(O)/C=C/c1cc(F)c(S(=O)(=O)N2CCN(S(=O)(=O)c3ccc4c(c3)OCCO4)CC2)cc1F	/	/	50µM*	/	/
O=C1C=C(O)CC(c2ccco2)C1 (configuration not stated)	?	64%	/	3.2µM*	?
CN(C)c1ccc(/C=C/c2ccnc3ccc4ccccc4c23)cc1	11µM*	/	/	/	/
N#Cc1c(-c2ccc(OCCOCCOCCN)cc2)no[n+]1[O-]	/	/	/	-4%	/
COc1cccc(CN2C(=O)C3CCCN3c3ccc(S(=O)(=O)N4CCOCC4)cc32)c1 (configuration not stated)	/	-4%	4%	15%	28µM*
COc1cc(NC(=O)Nc2nnc(N3CCCCCC3)s2)cc(OC)c1	20%	-1%	6%	/	/
O=C1/C(=C\c2cc(Cl)c(O)c(Cl)c2)SC(=S)N1Cc1ccccc1	50µM*	?	/	?	/
CCCCC1=CC2=CC(=O)C(C)(OC(=O)c3cccs3)C(=O)C2=CO1 (configuration not stated)	-20%	-14%	-2%	-5%	-18%
C/C(=N/NC(=O)CSc1nc2ccccc2s1)c1ccncc1	5%	1%	3%	15%	16%
